Among all 69,000 compounds or so, about 8,600 (12%) showed an effect of 50% or more. For the sample, strong results were picked, then their nearest neighbours and some compounds at random.
system: Plasmodium berghei; test: Screen against P. berghei liver stage (PbLuc), transformed with Luciferase, at 10uM; format: functional, HepG2; conditions: tested at 10 uM

| SMILES | INHIBITION |
| --- | --- |
| O=C(NCCn1nc(C2CCNC2)c2cccnc21)c1ccccc1 (configuration not stated) | -11.7% |
| CNC(=O)c1ccc(C2CN(c3cc(C)nc(N)n3)CCO2)nc1 (configuration not stated) | 25.855% |
| CC(C)c1nc(CN(C)Cc2cnc(N3CCOCC3)nc2)no1 | 74.7% |
| CC(C)NC(=O)COc1ccc(-c2nc(C(C)C)no2)cc1 | 10.7% |
| CCn1nc2c(cc1=O)CN(CC(=O)Nc1nnc(C)s1)CC2 | -29.8% |
| Cc1cncc(C(=O)N2CC[C@@]3(C[C@H](NS(C)(=O)=O)CCO3)C2)c1 | 54.4% |
| CN(Cc1nnn(CC2CCC2)n1)C(=O)c1ccccc1 | -19.1% |
| O=C(c1ccnnc1)N1CC[C@H](OCC2CC2)[C@@H]1Cc1ccncc1 | 66.2% |
| Cc1cc(-c2cc(N)c(=O)n(CC(=O)NC3CCCC3)n2)c(C)o1 | 18.27% |
| COc1ccc(Nc2nc(N)c(C(C)=O)s2)cc1OC | 27.5% |
| COCC1COCCC12CCN(Cc1nccs1)CC2 (configuration not stated) | 22.6% |
| Cn1cc(CN2CCC3(CCN(c4cnn(C)c4)C3=O)C2)cn1 (configuration not stated) | 14.8% |
| NC(=O)C1(CCCc2cccnc2)CCCN(c2ncccn2)C1 (configuration not stated) | 0.932% |
| Cc1nn(C)c(C)c1C1CCCN1Cc1nc(C2CC2)no1 (configuration not stated) | 21.2% |
| C[C@@H]1CN(S(=O)(=O)N2CCOCC2)C[C@@]1(O)C1CC1 | 38.75% |
| COCCN(Cc1ccco1)c1ncc(C#N)cc1Cl | 28% |
| O=C(NCCN1CCCCCC1)c1n[nH]c(=O)c2ccccc12 | 4.71% |
| CC(C)(C)NC(=O)Cn1nc(C2CC2)cc(C(F)(F)F)c1=O | 28.7% |
| Cc1nc2ccccn2c1CC(=O)N[C@@H]1CCC[C@@H](N2CCCC2)[C@@H]1O | -29.8% |
| O=C(NCC1CCOC1)c1ccc(-c2ccccc2)[nH]c1=O (configuration not stated) | -26.6% |
| O=C1CC[C@H]2CN(Cc3ccc(Cl)s3)CC[C@H]2N1CCc1c[nH]cn1 | 78.5% |
| COc1cccc(C(=O)NS(=O)(=O)c2cccc(C#N)c2)c1 | 38.8% |

| SMILES | INHIBITION |
| --- | --- |
| Cc1ccc(CN(C)CC2(O)CCCN(C)C2)o1 (configuration not stated) | -12.7% |
| CN(C)CCOCC1CN(CC2CCOCC2)Cc2nnn(C)c21 (configuration not stated) | 13% |
| O=C(c1ccc(Cl)s1)N1CCC2(CNS(=O)(=O)c3cnccc3O2)C1 (configuration not stated) | 21.7% |
| CCn1cc(NC(=O)NCC(C)O)cn1 (configuration not stated) | 13.1% |
| CN(C)C1CCN(C(=O)c2cc3c(s2)CCN3C(=O)C2CC2)CC1 | 49.1% |
| Cc1nn(C)c2c(=O)n(Cc3ccc(Cl)cc3)nnc12 | 48.25% |
| CC1CCc2n[nH]c(C(=O)N3CCc4c(nc(N(C)C)[nH]c4=O)C3)c2C1 (configuration not stated) | 16.3% |
| Cc1nn(C(C)C)c(C)c1NC(=O)c1cccnc1 | 7.18% |
| Cc1ccsc1CN(Cc1ccccn1)CC(C)C | -21.5% |
| CCOC(=O)C1(Cc2ccc(Cl)cc2)CCN(Cc2ncc[nH]2)CC1 | 82.1% |
| O=C(COC[C@@H]1CC[C@H]2[C@H](CCN2Cc2ccco2)O1)N1CCCC1 | -54.9% |
| Cc1ccc2c(CC(=O)N(C)CCN(C)C)c(C)[nH]c2c1C | 50.75% |
| CN(CC(=O)N1CCCC1)C(=O)Cc1csc(-c2ncccn2)n1 | 30.057% |
| O=C(NC1CCCC1)c1cc(Cn2cnc3ccccc32)on1 | 5.8% |
| Cc1nc(N)cc(NCc2csc(N(C)C)n2)n1 | -84.1% |
| Cc1cc(CN2CCN(C(=O)NC(C)c3cccnc3)CC2)no1 (configuration not stated) | 7.15% |
| CCn1nc2c(cc1=O)CN(Cc1nc(C)c(C)o1)CC2 | -29.7% |
| CO[C@@H]1CO[C@@]2(CCCN(Cc3nc(C)cs3)C2)C1 | 65.7% |
| COc1ccc(CNC(C)c2cn[nH]c2C)cc1 (configuration not stated) | 11.8% |
| CN(C)[C@@H]1CCN(C(=O)c2ccsc2)[C@H]1Cc1cnn(C)c1 | 48.3% |
| O=C1NCCCC12CCN(S(=O)(=O)N1CCOCC1)C2 (configuration not stated) | -3.24% |
| CCNC(=O)CN1CCc2c(Br)ccc(F)c2C1 | -18.3% |

| SMILES | INHIBITION |
| --- | --- |
| COCc1ncn2c1CN(S(=O)(=O)c1ccc(C)cc1)CC2 | 80.3% |
| CC(C)CCN1CCN(C(=O)c2c[nH]nn2)CC1 | -0.275% |
| Cc1noc(C(C)C)c1C(=O)NCc1cccc(CN(C)C)c1 | 51.1% |
| CN(C)CCCNC(=O)c1cc(-c2ccc3c(c2)CCO3)n[nH]1 | 54.5% |
| Cc1ccc(C2COCCN2C(=O)c2ccsc2)o1 (configuration not stated) | 3.77% |
| COc1cccc(CCNC(=O)c2ccc(=O)n(C)c2)c1 | 24.2% |
| Cc1ccnc(NC(=O)C2CCN(CCCn3ccnc3C)CC2)c1 | 44.3% |
| O=C1CCCN1CCN1CCCC(c2ccn[nH]2)C1 (configuration not stated) | -24.2% |
| c1ccc(CN2CC[C@]3(C[C@@H](Oc4ccccn4)CO3)C2)nc1 | 31.3% |
| CC(C)(C)c1nc(CNC2CCCN(c3cccnn3)C2)no1 (configuration not stated) | 79.2% |
| O=C(O)c1cc(S(=O)(=O)N2CCOc3ccccc32)cc(Cl)c1Cl | 23.25% |
| Cn1ncc(Cl)c1C(=O)N1CCC(c2nnsc2S(C)(=O)=O)CC1 | -9.2465% |
| COc1cccc(-c2nc(C)c(C(=O)N[C@H](CO)CC(C)C)s2)c1 | -23.7% |
| Cn1ccc(NC(=O)CN2C[C@@H]3CC[C@H]2CN(Cc2ccccn2)C3)n1 | 45.8% |
| Cn1c2ccc(F)cc2c2ncn(CCN3CCOCC3)c(=O)c21 | 45% |
| Cc1ccc2c(n1)N(CCN(C)C)CCN(C(=O)c1cscn1)C2 | 38.1% |
| CC(=O)N1CCC(C(=O)NCc2ncc(-c3ccccc3)o2)CC1 | 83.2% |
| CNC(=O)c1cc(C)ccc1NCc1cn2cc(C)ccc2n1 | 29.6% |
| Cc1nc(CN2C(=O)C[C@H]3[C@H]2CCN3CC2CCOC2)cs1 (some centres not stated) | 56.6% |
| COCC1CN(Cc2ccccn2)Cc2nn(C)cc21 (configuration not stated) | 60.2% |
| CN(C)c1cc(C2CCCN(C(=O)c3ccc(=O)[nH]n3)C2)ccn1 (configuration not stated) | 34.1% |
| Cc1noc(C)c1-c1ccc(C2CCCN2C(=O)c2ccncn2)nc1 (configuration not stated) | 61.7% |

| SMILES | INHIBITION |
| --- | --- |
| c1ccc(CN2CCOC3(COCCN(c4ncccn4)C3)C2)nc1 (configuration not stated) | 20.1% |
| CCN1CCN(c2ncc3c(=O)n(Cc4ccco4)ccc3n2)CC1 | 67.5% |
| CCN1CCN(CC(C)(O)c2cccc(C(F)(F)F)c2)CC1 (configuration not stated) | 20.1% |
| CC(C)CN1CCc2[nH]cnc2C12CCN(C(=O)c1cnn(C)c1)CC2 | 51.8% |
| CCNC(=O)CNCc1c(C(C)C)nn(C)c1N1CCOCC1 | 11.35% |
| CC1CN(CC(=O)NC(C2CC2)C2CC2)CCN1Cc1nccn1C (configuration not stated) | -43.05% |
| CCOCCCNC(=O)C(NC(=O)Cc1cccs1)c1ccccc1 (configuration not stated) | 34.2% |
| Cc1ccc(-n2ncc3c2CCCC3N)cc1C (configuration not stated) | 33.7% |
| Cc1noc(C)c1-c1cccc(C2CCN(CC(=O)N(C)C)CC2)n1 | 8% |
| Cc1cnn(CCNCc2csc(-c3ccsc3)n2)c1 | -69.15% |
| CCOCCNC(=O)[C@@H]1CCCN1c1nccc(Nc2ccccc2)n1 | 6.55% |
| O=C(c1ccco1)N1C[C@@H]2[C@@H](C1)OCC(=O)N2Cc1cccnc1 | 35.8% |
| CC(=O)N[C@@H]1CN(S(=O)(=O)c2ccc(Cl)cc2)C[C@H]1O | -0.232% |
| COCc1cc(N2CCOC(c3ccc(Cl)cc3)C2)ncn1 (configuration not stated) | 8.64% |
| CNC(=O)c1cccnc1Oc1ccccc1 | 9.89% |
| COc1ccc(CN(Cc2cncn2C)CC2CCCO2)c(OC)c1 (configuration not stated) | 50% |
| CNC(=O)c1ccc(C2CN(CC(=O)N(C)C)CCO2)nc1 (configuration not stated) | -3.94% |
| Cc1cccc(OCC2CCCN(C(=O)Cn3ccccc3=O)C2)c1 (configuration not stated) | 13.6% |
| COc1ccc(-c2nc(CN(C)Cc3nncn3C)c(C)o2)c(C)c1C | -29.1% |
| CC(C)n1cc(CN2CCCN(C(=O)CN3CCCC3=O)CC2)cn1 | 33.7% |
| CC1CCCN(Cc2ccc(OCc3nccn3C)cc2)C1 (configuration not stated) | 33.3% |
| CCC(=O)N1CCN(CCn2cccn2)c2ncccc2C1 | 43% |

| SMILES | INHIBITION |
| --- | --- |
| CN1C(=O)CC(c2cnn(C)c2)C12CCN(CC1CCOCC1)CC2 (configuration not stated) | -9.74% |
| COc1ccc(CNC(Cc2ccsc2)c2ccc(C)cn2)cc1OC (configuration not stated) | 44.3% |
| Cc1nc(C(=O)N2C[C@@H]3CN(S(C)(=O)=O)CCO[C@@H]3C2)cs1 | 58.5% |
| CN(C)CCN(Cc1cccc(C(F)(F)F)c1)C(=O)c1cc[nH]n1 | 22.4% |
| CN(C)Cc1nc2c(o1)CN(C(=O)c1ccncc1F)C2 | 24.9% |
| Cc1nc(C)n(CC2CN(CCCOc3ccccc3C)CCO2)n1 (configuration not stated) | 24.4% |
| O=C1O[C@@H]2CN(c3ccncc3)C[C@@H]2N1CCCc1ccc(F)cc1 | 75.2% |
| O=C(c1cnccn1)N1C[C@@H]2C[C@@H](c3nc(C4CC4)cs3)O[C@@H]2C1 | 10.7% |
| CC(=O)N1CCN(CC(N)=O)CC(COc2ccccc2)C1 (configuration not stated) | -17.7% |
| Cc1nn(C)c2cnn(Cc3ccc(C(=O)N4CCCCC4)o3)c12 | 21.7% |
| CCc1c(C)sc2c1c(N)nc(=O)n2CCCN(C)C | -11.9% |
| Cn1cc(CN2CCn3cnc(COCC4CC4)c3C2)cn1 | 5.63% |
| Oc1cc(CC2COCCN(CC3(O)CCOCC3)C2)ncn1 (configuration not stated) | 6.26% |
| N#Cc1cccc(N2CC3(CCN(C(=O)c4ccncc4)C3)CC2=O)c1 (configuration not stated) | 21.5% |
| COc1cccn(CC(=O)N2CCCC3(CCCCC3)C2)c1=O | -17.7% |
| NC(=O)CN(Cc1ccc(Br)cc1)C(=O)c1cnccn1 | 4.22% |
| Fc1ccc(C(NCc2nnc(-c3ccco3)o2)C2CCC2)cc1 (configuration not stated) | 82.3% |
| Cc1ccc(C(=O)N2C[C@H](OCc3cccnc3)[C@H]3COC[C@H]32)cn1 | 25.3% |
| CC(C)N(Cc1ccccn1)Cc1nc2c(cnn2C)c(=O)[nH]1 | 25.65% |
